Assay results as given in ChEMBL document CHEMBL3988442, “University of Dundee, Small-Polar-MMV Screening Library” (2021).
For some of these results: Entries with a potency or affinity are not part of this list.

Legend:
Design in all cases: scale not given: direction of the effect not stated beside the values
[1] = biological target: Protein translocase subunit SecA (Escherichia coli (strain K12)) (UniProt P10408); assay: Assay to Identify E. coli SecA ATPase Inhibitors; format: functional; conditions: 30 µM
Sequence of Protein translocase subunit SecA (Escherichia coli (strain K12)) (P10408 whole entry): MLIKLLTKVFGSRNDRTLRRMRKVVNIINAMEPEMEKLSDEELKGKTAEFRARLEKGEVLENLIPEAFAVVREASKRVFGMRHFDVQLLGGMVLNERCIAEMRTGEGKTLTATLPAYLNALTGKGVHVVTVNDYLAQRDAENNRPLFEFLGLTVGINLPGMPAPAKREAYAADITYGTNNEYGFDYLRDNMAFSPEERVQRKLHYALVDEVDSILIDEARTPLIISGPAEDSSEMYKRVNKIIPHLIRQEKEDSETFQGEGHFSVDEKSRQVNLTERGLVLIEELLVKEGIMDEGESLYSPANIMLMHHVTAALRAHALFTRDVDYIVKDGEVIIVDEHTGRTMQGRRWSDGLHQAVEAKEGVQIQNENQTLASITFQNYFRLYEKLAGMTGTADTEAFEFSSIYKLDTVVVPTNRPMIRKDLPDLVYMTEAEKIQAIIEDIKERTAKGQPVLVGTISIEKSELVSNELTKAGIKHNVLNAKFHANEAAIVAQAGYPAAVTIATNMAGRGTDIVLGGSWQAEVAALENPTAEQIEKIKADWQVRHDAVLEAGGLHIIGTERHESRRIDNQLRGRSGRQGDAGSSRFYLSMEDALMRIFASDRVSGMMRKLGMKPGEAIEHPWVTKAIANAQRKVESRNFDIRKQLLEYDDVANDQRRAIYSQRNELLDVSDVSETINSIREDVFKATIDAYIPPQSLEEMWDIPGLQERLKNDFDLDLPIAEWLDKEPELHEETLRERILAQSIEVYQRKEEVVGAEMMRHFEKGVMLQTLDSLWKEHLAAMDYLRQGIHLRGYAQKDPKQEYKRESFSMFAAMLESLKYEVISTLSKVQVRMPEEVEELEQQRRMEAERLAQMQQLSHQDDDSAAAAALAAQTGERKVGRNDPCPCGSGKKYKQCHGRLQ

[2] = biological target: T1, Ubiquitin-activating enzyme e1, putative (Leishmania donovani (strain BPK282A1)) (UniProt E9BSI1); assay: Leishmania donovani Ubiquitin Activating Enzyme (LdE1); format: functional; conditions: 30 µM
T1 sequence (whole entry): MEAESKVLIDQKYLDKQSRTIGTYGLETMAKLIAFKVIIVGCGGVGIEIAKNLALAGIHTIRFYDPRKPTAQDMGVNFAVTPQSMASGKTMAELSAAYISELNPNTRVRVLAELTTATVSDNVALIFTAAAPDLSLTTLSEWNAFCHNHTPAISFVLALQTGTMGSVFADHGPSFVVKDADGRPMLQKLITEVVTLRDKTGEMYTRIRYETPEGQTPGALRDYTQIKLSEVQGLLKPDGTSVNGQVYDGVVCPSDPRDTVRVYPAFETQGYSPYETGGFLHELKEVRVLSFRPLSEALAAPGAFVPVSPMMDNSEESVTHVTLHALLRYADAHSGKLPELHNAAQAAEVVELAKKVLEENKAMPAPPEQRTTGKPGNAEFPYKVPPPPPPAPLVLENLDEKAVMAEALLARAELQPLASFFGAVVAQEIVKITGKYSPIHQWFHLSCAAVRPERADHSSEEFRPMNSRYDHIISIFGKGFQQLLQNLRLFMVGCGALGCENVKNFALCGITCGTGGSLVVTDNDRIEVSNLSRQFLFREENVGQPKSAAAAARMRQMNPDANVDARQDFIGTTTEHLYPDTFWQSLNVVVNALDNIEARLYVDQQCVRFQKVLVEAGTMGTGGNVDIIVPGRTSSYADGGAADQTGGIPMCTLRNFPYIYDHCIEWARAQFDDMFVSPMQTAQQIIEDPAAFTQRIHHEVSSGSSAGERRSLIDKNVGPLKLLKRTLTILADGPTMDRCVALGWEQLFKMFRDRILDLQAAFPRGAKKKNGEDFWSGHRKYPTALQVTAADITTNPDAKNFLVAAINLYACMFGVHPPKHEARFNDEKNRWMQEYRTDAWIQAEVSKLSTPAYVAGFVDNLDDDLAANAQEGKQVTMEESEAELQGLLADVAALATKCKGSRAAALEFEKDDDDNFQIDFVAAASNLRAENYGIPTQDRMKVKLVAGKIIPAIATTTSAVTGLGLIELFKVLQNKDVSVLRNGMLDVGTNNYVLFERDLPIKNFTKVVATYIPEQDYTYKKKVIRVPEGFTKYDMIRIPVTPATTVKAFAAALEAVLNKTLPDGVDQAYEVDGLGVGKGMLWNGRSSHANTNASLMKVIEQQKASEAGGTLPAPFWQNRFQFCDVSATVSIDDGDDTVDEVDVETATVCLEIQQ

[3] = biological target: AMP-activated protein kinase, AMPK (Homo sapiens) (UniProt P54646+O43741+P54619+Q9UGJ0+Q9Y478+Q13131+Q9UGI9); assay: AMP-dependent Kinase enzyme assay. An in vitro enzyme assay that detects ADP turnover that is directly proportional to AMPK activity. This uses naive AMPK that is activated during the assay with MK-8722; format: functional; conditions: 30 µM
[4] = biological target: Sialic acid-binding Ig-like lectin 9 (Homo sapiens) (UniProt Q9Y336); assay: Hs-Siglec9 ALPHAscreen SOP 20170721; conditions: 10 µM
Sequence of Sialic acid-binding Ig-like lectin 9 (Homo sapiens) (Q9Y336 whole entry): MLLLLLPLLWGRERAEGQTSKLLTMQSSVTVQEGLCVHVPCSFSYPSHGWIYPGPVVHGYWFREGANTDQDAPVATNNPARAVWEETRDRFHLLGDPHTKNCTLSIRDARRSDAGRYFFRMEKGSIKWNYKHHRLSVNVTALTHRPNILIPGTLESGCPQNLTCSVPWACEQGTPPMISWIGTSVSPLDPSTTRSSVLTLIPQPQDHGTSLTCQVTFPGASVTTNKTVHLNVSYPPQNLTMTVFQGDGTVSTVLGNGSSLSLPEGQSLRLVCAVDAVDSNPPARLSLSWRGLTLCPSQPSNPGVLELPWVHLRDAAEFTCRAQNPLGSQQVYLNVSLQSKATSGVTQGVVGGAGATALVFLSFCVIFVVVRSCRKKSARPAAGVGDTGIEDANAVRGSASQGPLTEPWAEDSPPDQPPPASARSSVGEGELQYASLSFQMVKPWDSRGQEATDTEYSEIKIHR

[5] = tested on: Trypanosoma cruzi; assay: Trypanosoma cruzi phosphomannomutase and mannose-1-phosphate guanylyltransferase assay; format: functional; conditions: 10 µM
[6] = biological target: T2, Arginase-2, mitochondrial (Homo sapiens) (UniProt P78540); assay: in vitro enzyme assay to detect the production of urea directly proportional to the activity of Arginase II; format: functional; conditions: 33.3 µM; further: in the data most compounds retested in dose-response had high values
T2 sequence (whole entry): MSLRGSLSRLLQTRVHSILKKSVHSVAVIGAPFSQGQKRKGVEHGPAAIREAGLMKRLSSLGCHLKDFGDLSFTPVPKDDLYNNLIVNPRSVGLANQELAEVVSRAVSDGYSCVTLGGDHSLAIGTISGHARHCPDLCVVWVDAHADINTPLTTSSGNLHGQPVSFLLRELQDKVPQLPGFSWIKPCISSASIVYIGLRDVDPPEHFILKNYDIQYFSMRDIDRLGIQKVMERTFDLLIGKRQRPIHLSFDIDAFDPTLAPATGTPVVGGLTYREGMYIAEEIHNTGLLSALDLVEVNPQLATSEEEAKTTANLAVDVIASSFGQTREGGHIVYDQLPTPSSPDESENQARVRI

[7] = biological target: T3, Proteasome subunit beta (Trypanosoma cruzi) (UniProt O96673); assay: Trypanosoma cruzi proteasome chymotrypsin-like activity (TcProtChymo) assay.; further: in the data most compounds retested in dose-response had high values; format: functional; conditions: 9.37 µM
T3 sequence (whole entry): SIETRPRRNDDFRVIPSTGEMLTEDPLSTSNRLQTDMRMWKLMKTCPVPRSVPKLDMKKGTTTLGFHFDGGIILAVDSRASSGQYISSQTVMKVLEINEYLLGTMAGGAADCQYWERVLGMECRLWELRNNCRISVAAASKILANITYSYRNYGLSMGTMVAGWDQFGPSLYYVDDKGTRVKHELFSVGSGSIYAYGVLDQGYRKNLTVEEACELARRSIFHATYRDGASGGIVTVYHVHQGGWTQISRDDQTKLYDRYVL

[8] = species on record: Homo sapiens; assay: To identify inhibition of the IFN signalling (Jak-Stat) pathway via expression of an eGFP reporter gene under the control of an IFN-stimulated response element (ISRE) containing MxA promoter.; format: functional; conditions: 30 µM
[9] = biological target: T4, Tyrosyl-tRNA synthetase, putative (Trypanosoma cruzi (strain CL Brener)) (UniProt Q4DSP6); assay: Trypanosoma cruzi tyrosyl tRNA synthetase (TcYRS) _High Tyrosine SOP; format: functional; conditions: 30 µM; further: in the data most compounds retested in dose-response had high values
T4 sequence (whole entry): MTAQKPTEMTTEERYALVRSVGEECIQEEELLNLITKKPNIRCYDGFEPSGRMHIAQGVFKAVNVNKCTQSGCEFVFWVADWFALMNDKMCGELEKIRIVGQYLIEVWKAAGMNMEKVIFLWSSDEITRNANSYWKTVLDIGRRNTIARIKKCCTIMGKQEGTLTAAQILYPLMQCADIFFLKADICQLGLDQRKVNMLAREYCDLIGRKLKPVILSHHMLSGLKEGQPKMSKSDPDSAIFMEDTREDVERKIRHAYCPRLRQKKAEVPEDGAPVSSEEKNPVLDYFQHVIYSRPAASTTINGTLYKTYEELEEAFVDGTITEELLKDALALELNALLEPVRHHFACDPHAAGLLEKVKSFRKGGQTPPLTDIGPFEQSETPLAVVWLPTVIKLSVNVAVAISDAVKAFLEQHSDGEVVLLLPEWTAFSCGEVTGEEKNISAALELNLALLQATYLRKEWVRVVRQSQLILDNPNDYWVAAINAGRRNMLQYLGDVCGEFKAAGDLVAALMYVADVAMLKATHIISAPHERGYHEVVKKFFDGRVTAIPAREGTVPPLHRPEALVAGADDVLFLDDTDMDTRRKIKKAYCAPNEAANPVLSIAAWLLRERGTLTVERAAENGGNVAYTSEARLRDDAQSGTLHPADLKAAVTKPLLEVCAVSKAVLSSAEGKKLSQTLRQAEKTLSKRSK

[10] = biological target: T4, Tyrosyl-tRNA synthetase, putative (Trypanosoma cruzi (strain CL Brener)); assay: Trypanosoma cruzi tyrosyl tRNA synthetase (TcYRS) SOP; format: functional; conditions: 30 µM
[11] = biological target: Chromo domain-containing protein 1 (Saccharomyces cerevisiae (strain ATCC 204508 / S288c) (Baker's yeast)) (UniProt P32657); assay: ScCHD-1 Enzyme Inhibition Assay; format: functional; conditions: 30 µM; further: in the data most compounds retested in dose-response had high values
Sequence of Chromo domain-containing protein 1 (Saccharomyces cerevisiae (strain ATCC 204508 / S288c) (Baker's yeast)) (P32657 whole entry, the tested form may be a part): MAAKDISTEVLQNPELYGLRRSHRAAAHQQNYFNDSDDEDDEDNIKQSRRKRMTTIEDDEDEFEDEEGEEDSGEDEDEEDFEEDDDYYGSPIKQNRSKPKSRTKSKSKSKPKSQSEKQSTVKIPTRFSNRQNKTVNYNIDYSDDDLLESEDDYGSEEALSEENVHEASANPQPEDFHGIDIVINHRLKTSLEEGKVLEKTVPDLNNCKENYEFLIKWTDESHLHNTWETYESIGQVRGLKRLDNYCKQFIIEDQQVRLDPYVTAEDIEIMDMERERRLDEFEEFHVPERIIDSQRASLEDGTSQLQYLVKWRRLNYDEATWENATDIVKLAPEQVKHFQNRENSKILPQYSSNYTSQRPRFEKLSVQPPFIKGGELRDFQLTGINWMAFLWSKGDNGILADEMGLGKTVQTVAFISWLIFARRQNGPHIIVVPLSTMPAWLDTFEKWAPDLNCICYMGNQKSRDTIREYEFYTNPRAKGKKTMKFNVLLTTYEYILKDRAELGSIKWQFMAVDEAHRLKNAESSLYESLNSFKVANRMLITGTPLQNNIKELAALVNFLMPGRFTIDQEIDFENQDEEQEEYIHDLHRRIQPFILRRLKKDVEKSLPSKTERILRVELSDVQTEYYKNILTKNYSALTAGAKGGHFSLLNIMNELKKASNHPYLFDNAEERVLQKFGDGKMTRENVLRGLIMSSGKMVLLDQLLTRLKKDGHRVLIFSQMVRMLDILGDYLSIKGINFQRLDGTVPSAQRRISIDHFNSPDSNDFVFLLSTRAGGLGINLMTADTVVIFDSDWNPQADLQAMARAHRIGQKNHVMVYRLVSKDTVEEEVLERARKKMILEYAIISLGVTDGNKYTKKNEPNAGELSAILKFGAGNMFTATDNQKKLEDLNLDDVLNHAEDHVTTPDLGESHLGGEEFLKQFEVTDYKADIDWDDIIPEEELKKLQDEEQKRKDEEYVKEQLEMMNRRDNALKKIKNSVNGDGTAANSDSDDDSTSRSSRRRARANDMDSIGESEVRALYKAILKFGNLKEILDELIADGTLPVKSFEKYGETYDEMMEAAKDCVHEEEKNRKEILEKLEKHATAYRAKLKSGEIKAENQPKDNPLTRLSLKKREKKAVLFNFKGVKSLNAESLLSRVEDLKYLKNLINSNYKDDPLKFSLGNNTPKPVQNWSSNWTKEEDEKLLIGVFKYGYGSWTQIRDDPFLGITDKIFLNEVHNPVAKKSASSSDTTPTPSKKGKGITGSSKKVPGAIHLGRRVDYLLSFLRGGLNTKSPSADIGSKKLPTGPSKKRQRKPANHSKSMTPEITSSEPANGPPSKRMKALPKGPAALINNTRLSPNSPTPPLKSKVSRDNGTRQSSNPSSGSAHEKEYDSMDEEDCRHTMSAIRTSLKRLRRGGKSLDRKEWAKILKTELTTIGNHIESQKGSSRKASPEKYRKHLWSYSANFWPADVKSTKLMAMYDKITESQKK

| SMILES | Percent Effect [1] [%] | Percent Effect [2] [%] | Percent Effect [3] [%] | Percent Effect [4] [%] | Percent Effect [5] [%] | Percent Effect [6] [%] | Percent Effect [7] [%] | Percent Effect [8] [%] | Percent Effect [9] [%] | Percent Effect [10] [%] | Percent Effect [11] [%] |
| --- | --- | --- | --- | --- | --- | --- | --- | --- | --- | --- | --- |
| O=C(c1cc(C2CC2)[nH]n1)N1CCN(Cc2ccsc2)CC1 | -5.68 | 21.6 | -3.2 | 10.8 | 10.7 | 1.66 | 14 | 9.93 | 7.92 | 23.2 | -1.29 |
| O=C(NCCc1ccn(-c2ccccc2)n1)N1CCC1 | -2.79 | 15.6 | -0.615 | -16.6 | 1.67 | -2.32 | 25.5 | 4.57 | 5.71 | 25.9 | -20.8 |
| CCC[C@@H]1CN(S(=O)(=O)c2ccc(C)c(F)c2)C[C@H]1N(C)C | -4.83 | 2.67 | -4.64 | -1.02 | -8.86 | 2.08 | 16.2 | 3.61 | 1.64 | 6.17 | -7.9 |
| Cc1ccc(S(=O)(=O)NC(=O)c2cccc3c2OCCO3)c(C)c1 | -2.98 | -5.48 | 7.47 | -1.04 | -3.33 | 4.54 | 9.94 | 5.47 | -10.8 | -12.5 | -2.7 |
| COCCn1ccc(=O)c(OCC(=O)Nc2cccc(C(C)=O)c2)c1C | -2.27 | 12 | 3.85 | 5.25 | 0.982 | -5.11 | 13.5 | -24.6 | 8.47 | 20.5 | -3.7 |
| Cc1cnn(C2CCCN(C(=O)c3ccnc(-n4ccnc4)c3)C2)c1 (stereo not given) | -2.31 | 8.86 | 2.83 | 0.259 | -0.513 | 3.66 | 8.23 | 0.141 | 4.17 | 17.7 | -27.2 |
| O=C(O)c1cc(S(=O)(=O)Nc2ccc(Cl)cc2)cc2c1OCCO2 | -4.18 | -8.86 | 4.72 | 2.13 | -2.97 | 4.09 | 8.75 | -2.12 | -18.8 | -15.2 | -21.4 |
| CCc1nc(CN2CCN(C(=O)c3cnccn3)CC2)cs1 | -2.42 | 5.41 | -4.67 | 12.2 | 4.92 | -5.73 | 15.3 | 11.6 | 1.98 | 11 | -2.71 |
| O=C(COc1ccccc1)N1CCC[C@]2(C[C@H](OCC3CC3)CO2)C1 | -0.456 | 7.79 | 0.996 | -3.06 | -3.45 | 14.8 | 22.1 | 3.98 | 8.47 | 16.7 | -7.91 |
| COC(=O)CCc1c(C)nc2cc(O)nn2c1C | -4.39 | 20.8 | -48.9 | 6.03 | 1.31 | -3.92 | 9.46 | 6.61 | 9.71 | 21.9 | -9.77 |
| COc1ccc(CNC(=O)c2nn(C)c3c2CS(=O)(=O)CC3)cc1OC | -1.94 | 6.67 | 4.43 | 3.41 | -2.16 | -11.8 | 14.8 | 5.39 | 3.17 | 17.9 | -9.43 |
| Cc1nc2c(c(C)c1CC(=O)NCc1cccc(C#N)c1)c(=O)[nH]n2C | -4.87 | 7.79 | 6.32 | 0.967 | -4.21 | 1.9 | 1.05 | 31.2 | 2.86 | 11.8 | -1.91 |
| CCCS(=O)(=O)N1CCN(c2cc(-n3nc(C)cc3C)nc(C)n2)CC1 | -2.23 | 0 | -0.103 | 1.6 | 7.57 | 2.76 | 10.7 | -11 | 2.15 | -3.7 | -4.3 |
| O=C(Cc1ccccc1)N1CCC2(CC(=O)N(c3ccsc3)C2)C1 (stereo not given) | -0.7 | 8.11 | -4.26 | -6.07 | 3.52 | 11.2 | 13.8 | -6.08 | 14.8 | -28.1 | -3.9 |
| C[C@@H]1CN(C2(C(=O)N3CCOCC3)Cc3ccccc3C2)C[C@H](C)O1 | -4.17 | -37.5 | -3.25 | 0.729 | 0.875 | 1.77 | 8.6 | -18.6 | 5.26 | 7.69 | -3.31 |
| Cc1cc(NC(=O)NCCc2ccsc2)n(C)n1 | -0.993 | 15.3 | -5.89 | 15.8 | 0.291 | -0.883 | 20.7 | -9.26 | 1.05 | 10.3 | 85 |
| Cn1c(C2CC2)nc2c1CCN(CC(=O)Nc1nncs1)C2 | -2.25 | -2.6 | 0.616 | 7.43 | -2.06 | -11.4 | 3.72 | -9.48 | 4.85 | 7.32 | -5.21 |
| CC(C)Cc1noc(CN2CCC(NC(=O)c3cccs3)CC2)n1 | -4.22 | 15.6 | 5.36 | 8.56 | 3.64 | -8.28 | 19 | 3.93 | 6.45 | 16.1 | -6.14 |
| N#Cc1ncn(CCC(=O)Nc2ccc(Cl)cc2F)n1 | 1.65 | 8.22 | -0.288 | 4.01 | 1.39 | -1.6 | 18.4 | 30.7 | 11.5 | 21 | -1.18 |
| Cc1ccc(N(CC(=O)c2ccc(Br)cc2)C2=NCCCCC2)cc1 | -1.45 | -55.3 | 5.34 | 3.76 | 5.55 | -11.8 | 11 | 17.9 | 4.25 | -2.6 | -1.8 |
